hgDAF-12 ag: activates the H. glycines DAF-12 receptor ligand-binding domain | HEK293 GAL4-hgDAF12 UAS-luciferase reporter, agonist luminescence; normalized to butyrate control | activation, % at 6.8 µM | 370,000 compounds, 1.8% hits | AID 687014;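 active means activation above a cutoff set at the mean of all screened compounds plus 3 SD, cut at about 10% in these data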;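 further: 0% = DMSO wells and 100% = sodium butyrate wells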
Rev-erbA mod: Rev-erb alpha (human) modulation. P20393. Rev-erbα–FITC-DNA binding, fluorescence polarization, 90 min. activity, % at 10 µM. 370,000 compounds, 0.79% hits;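 active means activity above about 14%, limit read from the data; passing the limit was not always enough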;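 further: 0% = DMSO wells with 35 nM protein and 100% = DMSO wells with 750 nM protein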
Target sequence (P20393 whole entry, looked up): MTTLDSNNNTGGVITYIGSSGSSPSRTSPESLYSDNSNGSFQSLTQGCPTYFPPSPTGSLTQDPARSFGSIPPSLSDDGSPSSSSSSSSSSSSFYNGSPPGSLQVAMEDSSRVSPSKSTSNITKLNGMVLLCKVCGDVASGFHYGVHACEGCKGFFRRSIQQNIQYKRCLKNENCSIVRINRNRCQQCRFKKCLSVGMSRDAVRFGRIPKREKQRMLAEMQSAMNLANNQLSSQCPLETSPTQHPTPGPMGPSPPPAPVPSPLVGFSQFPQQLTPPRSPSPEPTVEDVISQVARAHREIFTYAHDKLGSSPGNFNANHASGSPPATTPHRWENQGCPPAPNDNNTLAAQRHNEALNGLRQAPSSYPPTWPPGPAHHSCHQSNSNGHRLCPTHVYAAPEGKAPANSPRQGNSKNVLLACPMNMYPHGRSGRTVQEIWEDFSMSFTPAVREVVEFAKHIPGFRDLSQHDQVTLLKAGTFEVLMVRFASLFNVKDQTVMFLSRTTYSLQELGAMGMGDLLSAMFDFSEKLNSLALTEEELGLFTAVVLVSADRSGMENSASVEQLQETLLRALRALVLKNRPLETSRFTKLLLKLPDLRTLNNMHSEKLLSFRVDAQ
DAX1 inh-1: DAX1 (NR0B1) inhibition, primary screen | HEK293T StAR-luciferase reporter, SF-1/DAX-1 repression relief | inhibition, % at 6.8 µM | 370,000 compounds, 1.1% hits;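 active means inhibition above the mean over all tested compounds plus 3 SD, cut at about 3.6% in these data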;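 further: 0% = DAX-1 cells with DMSO and 100% = cells lacking DAX-1 with DMSO; higher inhibition means more luminescence from relief of DAX-1 repression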
ssDAF12 agonist: activators of S. stercoralis DAF-12 nuclear receptor; HEK293 ssDAF-12/GRIP1 lit1-tk-luc reporter, luminescence; % of 3 µM dafachronic acid response; activation, % at 6.8 µM; 370,000 compounds, 1% hits; AID 652126;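 active means activation above the mean over all tested compounds plus 3 SD, cut at about 0.9% in these data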;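 further: 0% = DMSO-only wells and 100% = 3 µM delta7-dafachronic acid wells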
DAX1 inh-2: NR0B1 (DAX1) inhibition. P51843. HEK293 Gal4-DAX1 luciferase reporter, luminescence. 340,000 compounds, 0.99% hits. inhibition, % at 6.75 µM;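 active means inhibition above the mean over all tested compounds plus 3 SD, cut at about 4.2% in these data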;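 further: 0% = DAX1-transfected cells with DMSO and 100% = empty-vector control cells with DMSO; inhibition shows as a rise in luminescence from relieved DAX1 repression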
hcDAF-12 act: activators of H. contortus DAF-12 nuclear receptor | 370,000 compounds, 1.4% hits | HEK293 hcDAF-12 lit1-tk-luc reporter, luminescence; 0% DMSO, 100% Δ7-dafachronic acid | activation, % at 6.8 µM;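 active means activation above the mean of all tested compounds plus 3 SD, cut at about 5.5% in these data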;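 further: 100% = response to 3 µM Δ7-dafachronic acid high control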
LXRb hcDAF ctr: counter-screen for hcDAF-12 agonists: agonists of human LXR-beta | HEK293 Gal4-LXR tk-luc reporter, luminescence, 24 h; normalized: DMSO 0%, positive control 100% | 3,400 tested, under 10 active | activation, % at 6.8 µM | shares compounds with hcDAF-12 act;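 active means mean percent activation of the reporter above a cutoff set as the average over tested compounds plus their standard deviation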
hcDAF12 conf: hcDAF-12 agonism, confirmation assay; activation, % at 6.8 µM; shares compounds with hcDAF-12 act; 3,400 compounds, 61% hits; HEK293 hcDAF-12 lit1-tk-luc reporter, luminescence; % of Δ7-dafachronic acid response; AID 743032;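 active means mean activation across triplicate tests above the threshold derived from the earlier primary screen, cut at about 5.5% in these data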;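 further: 0% = DMSO only wells and 100% = 3 µM Δ7-dafachronic acid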
hgDAF12 ag: hgDAF-12 agonism, confirmation assay | 3,300 compounds, 80% hits | shares compounds with hgDAF-12 ag | HEK293 GAL4-hgDAF12 luciferase reporter, agonist mode; percent of butyrate response | activation, % at 6.8 µM;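 active means mean activation over triplicate wells above the hit cutoff derived from the earlier primary screen, cut at about 11% in these data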;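 further: 0% = DMSO low control and 100% = 2 mM sodium butyrate high control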
LXR ag 2: LXR-beta agonism as DAF-12 counter-screen; shares compounds with hgDAF-12 ag; HEK293 Gal4-LXR luciferase reporter, 24 h; activation, % at 6.8 µM; 3,300 tested, under 10 active;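 active means mean activation of the triplicate above a set limit carried over from the primary screen, none filed active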
An asterisk follows results filed as active. Hits are enriched below; roughly 4.8% of the tested compounds scored in any of these assays.

O=C(O)CSc1nc2c(c(C(F)(F)F)n1)CCc1ccccc1-2 was read as hgDAF-12 ag -2, Rev-erbA mod 3, DAX1 inh-1 0, ssDAF12 agonist -1, DAX1 inh-2 -1 and hcDAF-12 act 1.
Screening COc1ccc(-c2nnc(SCC(=O)N/N=C\C=C/c3ccco3)n2-c2ccc(C)cc2)cc1 returned hgDAF-12 ag -2, Rev-erbA mod -3, DAX1 inh-1 -1, ssDAF12 agonist -1 and hcDAF-12 act -3.
For O=C(Nc1ccc(Cl)cc1)C1CCCN1S(=O)(=O)c1cccc2cccnc12 (stereo not given) the results were hgDAF-12 ag -1, Rev-erbA mod -3, DAX1 inh-1 -2, ssDAF12 agonist -2 and hcDAF-12 act -3.
`O=C(c1cccc(Cl)c1)N1CCN(c2ccnc3cc(Cl)ccc23)CC1` gave hgDAF-12 ag 0, Rev-erbA mod -1, ssDAF12 agonist -3 and hcDAF-12 act -4.
Screening CN(C)c1ccc(-c2nc3ccccn3c2/N=C/c2ccc(Br)cc2)cc1 returned hgDAF-12 ag 16*, Rev-erbA mod 7, DAX1 inh-1 3, ssDAF12 agonist 1.4*, DAX1 inh-2 0, hcDAF-12 act 7.5*, LXRb hcDAF ctr 1, hcDAF12 conf 5, hgDAF12 ag 8 and LXR ag 2 1.
For Cc1ccnc(Nc2nc(-c3ccccc3)cs2)c1 the results were hgDAF-12 ag 15*, Rev-erbA mod 9, DAX1 inh-1 1, ssDAF12 agonist 1, DAX1 inh-2 4, hcDAF-12 act 7.8*, LXRb hcDAF ctr 2, hcDAF12 conf 5.9*, hgDAF12 ag 15* and LXR ag 2 1.
Clc1cccc(Cc2c(C3CCCCC3)nc3ccc(Cl)cn23)c1 was read as hgDAF-12 ag 2, Rev-erbA mod -2, DAX1 inh-1 -1, ssDAF12 agonist -1 and hcDAF-12 act -1.
Cc1ccsc1/C=N/Nc1nc2ccccc2[nH]1 was read as hgDAF-12 ag 14*, Rev-erbA mod 2, DAX1 inh-1 3.7*, ssDAF12 agonist -1, DAX1 inh-2 0, hcDAF-12 act 9.9*, LXRb hcDAF ctr 1, hcDAF12 conf 5, hgDAF12 ag 14* and LXR ag 2 1.
Screening Cc1ccc(CNc2ccc3c(c2)nc(C)n3C)cc1 returned hgDAF-12 ag 16*, Rev-erbA mod 9, DAX1 inh-1 3, ssDAF12 agonist 1.3*, DAX1 inh-2 2, hcDAF-12 act 16*, LXRb hcDAF ctr 1, hcDAF12 conf 6.4*, hgDAF12 ag 17* and LXR ag 2 1.
For CC1=NN(c2ccccc2)C(=O)C1N=Nc1cccc(O)c1 (stereo not given) the results were hgDAF-12 ag 14*, Rev-erbA mod -4, DAX1 inh-1 1, ssDAF12 agonist 1.6*, DAX1 inh-2 1, hcDAF-12 act 18*, LXRb hcDAF ctr 1, hcDAF12 conf 13*, hgDAF12 ag 19* and LXR ag 2 1.
Screening O=C1CSC(c2cccs2)N1c1ccccc1 (stereo not given) returned hgDAF-12 ag -1, Rev-erbA mod 9, DAX1 inh-1 0, ssDAF12 agonist -1, DAX1 inh-2 0 and hcDAF-12 act 1.
c1ccc2c(c1)CCN(c1nc3cc4c(cc3s1)OCO4)C2 was read as hgDAF-12 ag 14*, Rev-erbA mod -2, DAX1 inh-1 4.2*, ssDAF12 agonist 2.2*, DAX1 inh-2 3, hcDAF-12 act 8.8*, LXRb hcDAF ctr 2, hcDAF12 conf 8.1*, hgDAF12 ag 19* and LXR ag 2 1.
